These results are taken from PubChem BioAssay (NCI).

The structures appear in SMILES notation. Compounds without any hit were thinned out: in the full panel of roughly 83,000, 20% have a hit.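 Cell lines were cultured in 96-well plates, exposed to a single compound concentration, and assessed for percent growth 48 hours later.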 A number with no mark means an inactive call. Calls of active or inactive are those of the source. Rule for the calls: active = growth percent below 10; inactive = the rest.

In the assay the test system is MDA-MB-468 breast. The assay is described as follows: NCI-60 one-dose screen, 48 h (100 = growth as untreated, 0 = no growth, -100 = all killed). Particulars: 10 µM unless noted.
For `CCCn1cnc2c(c1=N)C(c1ccc(Cl)cc1)c1sc3c(F)cccc3c1O2` (centres undefined), the growth was 42.4%.

`O=C(O)Cc1cc(=O)[nH]n(-c2ccccc2)c1=O`: the growth is 102%.

As for `CCN(CC)CCOCC[C@H]1CC[C@H]2[C@@H]3[C@H](C)Cc4cc(OS(N)(=O)=O)ccc4[C@H]3CC[C@]12C`, the growth was -87.2% (active).

As for `CCCCC[C@@H]1Cc2cc(O)c(C(=O)O)c3c2[C@H](C[C@]2(OC[C@@H](CC(=O)[C@@](C)(CC)C(=O)OC)[C@@H]2C)O3)O1`, the growth is 110%.

For `OCCc1ccc(Cl)cc1`, the growth was 103%.

As for `COc1ccc2c(=O)cc(C(Cl)(Cl)Cl)oc2c1`, the growth is -81.2% (active).

For the compound `CC(C)C(C#N)(C(C)C)C(C)C`, the growth was 109%.

Take `CN1CCN(C(=O)[C@]23CCC(C)(C)C[C@@H]2C2=CC[C@@H]4[C@@]5(C)Cc6c([nH]c7ccccc67)C(C)(C)[C@@H]5CC[C@@]4(C)[C@]2(C)CC3)CC1`: the growth was 98%.

With `NC(N)=Nc1ccc(Oc2cccc(NC(N)=Nc3ccc(I)cc3F)c2)cc1`, the growth is 35.5%.

For the compound `Cc1sc2c(c1C)c(=O)nc1c(-c3nc(-c4ccc(F)cc4)no3)n[nH]n12`, the growth was 110%.

Consider `COc1cccc(-c2nc(-c3ccc(NS(=O)(=O)c4ccccc4)cc3)[nH]c2-c2ccnc(Br)c2)c1`, for which the growth is 18.3%.

Turning to `N=c1ccc2nc3c(cc(N)c4ccccc43)oc-2c1`, the growth was -78.4% (active).

On to `O=C1OCC2=C1C(c1cccc(Cl)c1)c1cc3c(cc1N2CCO)CCC3` (centres undefined), for which the growth is -9.35% (active).

As for `C#C[C@]1(O)CC[C@H]2[C@@H]3CC=C4c5sc(-c6ccccn6)nc5CC[C@]4(C)[C@H]3CC[C@@]21C`, the growth was 89.2%.
